Measurements reported in PubChem BioAssay AID602333 (Sanford-Burnham Center for Chemical Genomics, 2012).
The whole screen tested about 1,900 compounds, of which about 240 (13%) were called active. A selection follows. Unmarked numbers belong to inactive results.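 Rule for the calls: active = mean inhibition at least 40% at 20 µM, or signal 3 deviations below plate average, so some actives read negative; inactive = the rest.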

What follows are molecules tested against Prothrombin (Bos taurus) (UniProt P00735) (assay: blocking of thrombin cleavage of Ub4 substrate – biochemical, fluorescence polarization, single concentration, counter-screen for Rpn11 inhibitor project, confirmation (AID 602333;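 note: plate controls were thrombin with DMSO for no effect and buffer wells lacking thrombin for full effect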)). Conditions: bovine thrombin cleavage of Ub4-pepOG, at 20 µM, hits give high values.
Chain of Prothrombin (Bos taurus) (P00735 whole entry, looked up): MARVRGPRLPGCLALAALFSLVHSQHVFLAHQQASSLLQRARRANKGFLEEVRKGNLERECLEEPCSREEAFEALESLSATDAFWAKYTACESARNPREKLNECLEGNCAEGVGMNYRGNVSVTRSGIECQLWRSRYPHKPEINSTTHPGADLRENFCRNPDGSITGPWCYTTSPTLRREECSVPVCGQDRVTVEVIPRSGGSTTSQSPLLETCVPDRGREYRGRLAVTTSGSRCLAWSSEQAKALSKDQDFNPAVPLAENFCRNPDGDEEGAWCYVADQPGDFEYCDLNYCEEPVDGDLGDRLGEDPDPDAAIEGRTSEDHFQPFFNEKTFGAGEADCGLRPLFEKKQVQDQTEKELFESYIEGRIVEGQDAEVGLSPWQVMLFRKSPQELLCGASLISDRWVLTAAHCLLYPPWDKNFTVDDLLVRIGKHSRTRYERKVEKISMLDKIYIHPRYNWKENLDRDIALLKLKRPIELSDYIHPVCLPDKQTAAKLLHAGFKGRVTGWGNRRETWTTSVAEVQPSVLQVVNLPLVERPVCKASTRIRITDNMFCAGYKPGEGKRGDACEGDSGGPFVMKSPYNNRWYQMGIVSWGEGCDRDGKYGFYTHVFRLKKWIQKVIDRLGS

Structure (SMILES) | inhibition
Cc1ccc(Nc2ccccc2N)cc1 | 15.5%
CCOC(=O)N1CCC(NC(=O)C(NS(=O)(=O)c2ccc3c(c2)CCN3C(=O)CC)C(C)C)CC1 (stereo not given) | 1.81%
CCCCCCCCCCOC(=O)Cn1c(COc2cccc(OC)c2)[n+](C)c2ccccc21 | -11.8%
O=C(CCS(=O)(=O)c1cccc2nonc12)NCCc1ccccc1Cl | -6.4%
Cc1c(NC(=O)CSc2cccc3cccnc23)c(=O)n(-c2ccccc2)n1C | -11.3%
CC(C)(C)NC(=O)CSC(=Nc1ccccc1F)NC#N | 4.77%
CN(C)CCOC1c2ccccc2-c2ccccc21 | -14%
CC(=O)c1sc(N/N=C/c2ccc(C(C)C)cc2)nc1C | -6.77%
C=CCn1c(=S)[nH]c2scc(-c3ccco3)c2c1=O | -8.62%
CCCS(=O)(=O)N1CCCC(C(=O)NCc2ccco2)C1 (stereo not given) | -12.9%
Cc1ccc(NC(=O)c2c(NC(=O)CCC(=O)O)sc3c2CCCCC3)cc1 | -10.8%
COc1ccc(CC(=O)Nc2ccc(-c3nnc(-c4ccc(C)cc4)o3)cc2)cc1 | -14.6%
COc1ccc(NC(=O)Cn2c(-c3ccc(OC)cc3)cn(-c3ccc(C)cc3)c2=O)cc1 | 29.3%
O=C(CSc1cccc2cccnc12)N/N=C/c1cccnc1 | -13.1%
O=C(O)c1ccc(NN=CC2=C(N3CCOCC3)/C(=C/c3ccccc3)CC2)cc1 | 46.5% (active)
CC1CCN(c2ccc3c(c2)S(=O)(=O)c2cc(C(=O)O)ccc2C3=O)CC1 | 18.1%
Oc1ccc(/C=N/Nc2nc(-c3ccccc3F)nc3ccccc23)c(O)c1 | 5.18%
CCN1CCCC1CNC(=O)c1cc2c(=O)n(C)c3ccccc3c2n1C (stereo not given) | -4.94%
COC1=C/C(=C/c2c(N)n3nc(CC(=O)N4CCOCC4)sc3nc2=O)C=CC1=O | 36%
Cc1oc2c(C)c3oc(=O)c(CC(=O)N[C@@H](CC(C)C)C(=O)N[C@@H](Cc4ccccc4)C(=O)O)c(C)c3cc2c1C | 29.3%
N#Cc1c(-c2cccs2)nc(SCC(=O)c2ccc(Br)cc2)[nH]c1=O | 15.6%
CSC1=N/C(=C\C=C\c2cccs2)C(=O)S1 | 3.5%
CC(=O)/C(=N\Nc1ccc(Cl)cc1Cl)Sc1cccc2cccnc12 | 1.24%
COc1cccc(-c2nn(-c3ccccc3)cc2/C=C(\C#N)C(=O)NCCCn2ccnc2)c1 | 3.86%
Cc1ccc(NC(=O)CN2CCc3ccccc3C2)cc1 | -14.3%
CCOc1cc(/C=C2\SC(N3CCCC(C)C3)=NC2=O)ccc1O (stereo not given) | 10%
O=C(COc1cccc(F)c1)Oc1ccc(C(=O)c2ccccc2)cc1 | -6.51%

Structure (SMILES) | inhibition
Cc1c(N=Nc2ccc(N(C)C)cc2)c(=O)n(-c2ccccc2)n1C | 37.7%
CN(C)c1ccc(-n2cccc2/C=C2/SC(=Nc3ccc(F)cc3)NC2=O)cc1 | -29.3%
CS(=O)(=O)c1ccc2c(c1)SC1=NC(=O)/C(=C/c3ccco3)C(=N)N12 | 26%
C=CC1=C(C(=O)O)N2C(=O)[C@@H](NC(=O)/C(=N/OCC(=O)O)c3csc(N)n3)[C@H]2SC1 | -49.6%
NC(N)=N/N=C/c1ccc(OCc2ccc(Cl)cc2Cl)cc1 | -36.6%
CCN1CCN(c2cc3nc(C)n(Cc4ccccc4)c(=O)c3cc2NC(=O)c2ccccc2F)CC1 | -5.14%
Cc1nc2ccc(C(=O)N3CCSCC3)cc2s1 | -9.73%
COc1cccc(/C=C(/CC(=O)Nc2ccc(N3CCOCC3)cc2)c2nc3ccccc3s2)c1 | 7.25%
Cc1cc(OCC(=O)Nc2nccs2)c2c(C)c(C)c(=O)oc2c1 | -9.45%
CC(C)CC1C(=O)N(Cc2cn(Cc3ccco3)nn2)CCS(=O)(=O)N1Cc1ccc(-c2ccc(Cl)c(Cl)c2)cc1 (stereo not given) | -6.74%
COC(=O)c1ccc(OCC(=O)NC(C)(C)C)cc1 | -4.55%
O=C(OCc1cc2ccccc2[nH]c1=O)c1cccnc1 | -12.2%
CCOc1ccc(-n2c(O)c(/C=N/c3ccnn3Cc3ccncc3)c3ccccc3c2=O)cc1 | 82.5% (active)
CCNCc1cc2cc(C)ccc2[nH]c1=O | 7.4%
Cc1cc(/C=C2/SC(=O)N(CC(=O)N3CCCC3)C2=O)ccc1N1CCOCC1 | 23.9%
O=C1NC(=O)C2C1C(c1ccc([N+](=O)[O-])cc1)=NN2Cc1ccccc1 (stereo not given) | 15.8%
CCCCCCSc1ccc([C@@H]2[C@H]3C(=O)N(CC)C(=O)[C@H]3[C@]3(C(=O)OC)CCCCN23)cc1 | 60.5% (active)
CC(C)Cn1c(CCC(=O)O)ccc1-c1cccs1 | -22.2%
COc1ccc2[nH]c(=O)c(-c3noc(-c4ccc(F)cc4)n3)cc2c1 | 2.93%
Cc1cc(/C=N/Nc2ccc([N+](=O)[O-])cn2)c(C)n1-c1cccc(C(=O)O)c1 | -0.18%
CN=c1scc(-c2cc(OC)ccc2OC)n1/N=C/c1c(C)[nH]c2ccccc12 | 30%
C=CCn1c(SCC(=O)NCc2ccccc2)nnc1-c1cc(Br)ccc1O | -3.07%
Cc1ccc2cc(C#N)c(NCCNC(=S)NCCCN3CCOCC3)nc2c1 | -7.45%
CCN(CC)C(=O)CSc1nc2ccccc2n1CC(=O)N1CCN(c2ccccc2OC)CC1 | -2.4%
N#Cc1ccc(C(=O)Nc2cccc3cccnc23)c(F)c1 | -28.1%
COc1ccc(-n2c(SCC(=O)Nc3sc4c(c3C#N)CCCC4)nnc2-c2ccc(O)cc2)cc1 | -8.59%
C/C(=N/Nc1nc(-c2ccccc2)c(CC(=O)O)s1)c1ccccc1 | 11.8%

Structure (SMILES) | inhibition
O=C(CSc1nc2ccccc2c(=O)[nH]1)Nc1nc(-c2ccc(Br)cc2)cs1 | -3.66%
Cc1ccc(Nc2nc(Cl)c(C=O)s2)cc1 | 47% (active)
COc1cc(/C=C2/SC(=S)N(Cc3ccccc3)C2=O)cc(OC)c1O | 30.8%
CCC(C)Cn1c(O)cc2nn(-c3nc4ccccc4s3)c(=O)c-2c1C (stereo not given) | 3.33%
Cc1cccc(OCc2nnc(SCc3nc4cc(C(F)(F)F)ccc4c(=O)[nH]3)o2)c1 | 42.8% (active)
Cc1sc2nc(COC(=O)C(NC(=O)c3ccc(Cl)cc3Cl)C(C)C)[nH]c(=O)c2c1C (stereo not given) | 13.5%
COc1ccc(Cl)cc1NC(=O)CCS(=O)(=O)c1ccc(Br)cc1 | -12.6%
Cc1nc2ccccc2n1C(=O)N1CCOCC1 | -8.33%
CCOc1cc(/C=C2\SC(N3CCCCC3)=NC2=O)ccc1O | 21%
CC(=O)Nc1ccccc1Sc1ccc2c3c(cccc13)C(=O)N(c1ccc(C)cc1)C2=O | 4.95%
CCc1ccc(NC(=O)CS(=O)CC(=O)NCCCc2ccccc2)cc1 (stereo not given) | 5.42%
Cc1nc2ccccc2nc(=O)c1NNc1ccc([N+](=O)[O-])cc1 | 28.5%
COc1cccc(NC(=O)C(C)Oc2ccccc2)c1 (stereo not given) | -2.75%
CCc1ccc(-c2cc(C(=O)NCc3ccco3)c3ccccc3n2)s1 | 33.8%
COc1ccc(CNC(=O)c2nnn(CC(=O)Nc3cc(C)cc(C)c3)c2N)cc1 | -6.95%
CC(C)Oc1ccc(/C=C(\NC(=O)/C=C/c2ccco2)C(=O)NCCc2nc3ccccc3[nH]2)cc1 | 21%
C=CC[n+]1c(-c2ccc(C)cc2)csc1NNC(=O)Nc1ccccc1 | 4.61%
Nc1nonc1-n1nnc(C(=O)N/N=C/c2cc(Br)ccc2O)c1CSC1=NCCS1 | 2.28%
Cc1ccc(-c2nnc(-c3ccc(NC(=O)c4cccs4)cc3)o2)cc1 | -6.56%
O=C(Nc1ccc(-c2nnc(-c3ccccc3)o2)cc1)c1ccc(Br)o1 | -5.94%
CCCOc1ccc(Cn2c(O)cc(=O)[nH]c2=O)cc1 | 7.31%
CCOc1ccc(-n2c(O)c(/C=N/Nc3nnc(C)c(=O)[nH]3)c3ccccc3c2=O)cc1 | -1.67%
Cc1ccc(N=Cc2c(O)cc(C)oc2=O)c(C)c1 | 8.99%
Oc1c(CN2CCCC2)cc(COCc2ccccc2)c2cccnc12 | -28.1%
CCC/C=C(\CCC)C(NC(=O)Cc1ccccc1)c1ccc(C(=O)OC)cc1 (stereo not given) | -11.1%
CCOc1ccc(NC(=O)c2ccc(NC(=O)COC(=O)c3ccc(NC(=O)CC#N)cc3)cc2)cc1 | -22.9%
